What all share (assay): DAPPL (digital affinity profiling via proximity ligation, sequencing); 10 mM Tris-HCl pH 7.5, 50 mM NaCl, 1 mM DTT, 4% glycerol, room temperature, 30 min; GST-TFs on glutathione beads, 16-mer random dsDNA library, 0.1% formaldehyde crosslink after washing; high values mean tight binding
One assay concerns the target T1, FLI1 (Homo sapiens, UniProt Q01543 1-452).
T1 sequence: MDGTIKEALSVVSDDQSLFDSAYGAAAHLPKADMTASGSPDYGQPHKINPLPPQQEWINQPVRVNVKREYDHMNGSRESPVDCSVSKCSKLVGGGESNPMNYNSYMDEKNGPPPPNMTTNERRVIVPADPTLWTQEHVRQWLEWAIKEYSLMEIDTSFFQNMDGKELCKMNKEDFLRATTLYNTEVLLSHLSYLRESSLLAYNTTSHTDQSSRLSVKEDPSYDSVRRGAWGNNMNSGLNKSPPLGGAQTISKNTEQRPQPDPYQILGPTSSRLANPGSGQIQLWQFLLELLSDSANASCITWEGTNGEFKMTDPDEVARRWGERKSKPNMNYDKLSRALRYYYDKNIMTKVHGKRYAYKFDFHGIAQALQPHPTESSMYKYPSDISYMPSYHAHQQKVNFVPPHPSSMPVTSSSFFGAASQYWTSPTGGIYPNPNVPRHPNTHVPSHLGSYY
Particulars: protein: recombinant; tags: N-terminal GST; dsDNA, one strand shown. Summed up:
(§1)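 Beads coated with glutathione captured GST-fused human transcription factors that had been expressed in yeast, and the factors were then given DNA barcodes and pooled with a tag-only sample. The pools were incubated with 200 nmole of a random double-stranded 16-mer DNA library in Tris/NaCl/DTT/glycerol buffer for 30 min at room temperature, washed, crosslinked with 0.1% formaldehyde and proximity-ligated with BsaI/T4 ligase at 37 °C for 1 h. PCR amplification and Illumina NextSeq500 sequencing came last. Binding signal is each hexamer's read frequency for a factor divided by its frequency for the tag-only sample.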

For a further assay, the target named is T2, ELK1 (Homo sapiens, UniProt P19419 1-428).
T2 sequence: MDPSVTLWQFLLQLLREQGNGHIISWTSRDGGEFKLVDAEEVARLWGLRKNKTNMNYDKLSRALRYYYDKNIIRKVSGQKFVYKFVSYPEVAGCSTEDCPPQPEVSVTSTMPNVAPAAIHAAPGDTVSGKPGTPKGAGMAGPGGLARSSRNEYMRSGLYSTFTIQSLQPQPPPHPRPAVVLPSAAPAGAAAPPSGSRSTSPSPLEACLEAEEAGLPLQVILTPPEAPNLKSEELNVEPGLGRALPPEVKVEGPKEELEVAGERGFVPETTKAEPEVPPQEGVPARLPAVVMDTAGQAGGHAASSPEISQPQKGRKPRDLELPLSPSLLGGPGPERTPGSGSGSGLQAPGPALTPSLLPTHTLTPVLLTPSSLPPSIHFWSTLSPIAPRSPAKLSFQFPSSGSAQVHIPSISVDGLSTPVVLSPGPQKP
Particulars: protein: recombinant; tags: N-terminal GST; dsDNA, one strand shown. The essentials:
as §1

A further assay deals with T3, GABPA (Homo sapiens, UniProt Q06546 1-454).
T3 sequence: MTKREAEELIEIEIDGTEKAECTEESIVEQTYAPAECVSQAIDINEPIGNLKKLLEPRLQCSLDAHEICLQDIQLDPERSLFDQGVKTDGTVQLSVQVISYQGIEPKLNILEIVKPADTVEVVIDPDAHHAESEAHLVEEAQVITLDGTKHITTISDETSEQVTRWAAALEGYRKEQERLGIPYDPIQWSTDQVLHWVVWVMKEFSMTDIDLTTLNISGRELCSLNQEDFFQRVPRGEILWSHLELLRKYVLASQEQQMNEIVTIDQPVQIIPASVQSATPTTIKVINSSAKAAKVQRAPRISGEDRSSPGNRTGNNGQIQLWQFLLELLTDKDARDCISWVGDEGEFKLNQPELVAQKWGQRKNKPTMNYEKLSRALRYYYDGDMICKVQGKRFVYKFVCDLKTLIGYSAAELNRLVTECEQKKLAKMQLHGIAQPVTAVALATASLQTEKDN
To be noted: protein: recombinant; tags: N-terminal GST; dsDNA, one strand shown. The essentials: as §1

A further assay has as its target T4, ERG (Homo sapiens, UniProt P11308 1-479).
T4 sequence: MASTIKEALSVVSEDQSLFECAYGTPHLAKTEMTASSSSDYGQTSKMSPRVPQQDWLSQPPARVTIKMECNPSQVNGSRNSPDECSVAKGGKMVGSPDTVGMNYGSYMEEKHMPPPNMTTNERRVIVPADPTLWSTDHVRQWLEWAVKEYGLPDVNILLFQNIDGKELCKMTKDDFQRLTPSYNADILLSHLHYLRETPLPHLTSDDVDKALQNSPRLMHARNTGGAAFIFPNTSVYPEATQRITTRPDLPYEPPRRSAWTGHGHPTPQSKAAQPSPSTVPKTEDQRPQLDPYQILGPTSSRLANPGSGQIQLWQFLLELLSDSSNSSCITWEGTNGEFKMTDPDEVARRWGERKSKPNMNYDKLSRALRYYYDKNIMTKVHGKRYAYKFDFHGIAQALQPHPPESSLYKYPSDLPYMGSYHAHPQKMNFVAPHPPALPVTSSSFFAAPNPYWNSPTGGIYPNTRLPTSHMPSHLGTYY
To be noted: protein: recombinant; tags: N-terminal GST; dsDNA, one strand shown. The essentials:
as §1

Another assay deals with ELF1 (Homo sapiens, UniProt P32519 1-619). To be noted: protein: recombinant; tags: N-terminal GST; dsDNA, one strand shown. The essentials:
as §1

The target of another assay is T5, EHF (Homo sapiens, UniProt Q9NZC4 1-300).
T5 sequence: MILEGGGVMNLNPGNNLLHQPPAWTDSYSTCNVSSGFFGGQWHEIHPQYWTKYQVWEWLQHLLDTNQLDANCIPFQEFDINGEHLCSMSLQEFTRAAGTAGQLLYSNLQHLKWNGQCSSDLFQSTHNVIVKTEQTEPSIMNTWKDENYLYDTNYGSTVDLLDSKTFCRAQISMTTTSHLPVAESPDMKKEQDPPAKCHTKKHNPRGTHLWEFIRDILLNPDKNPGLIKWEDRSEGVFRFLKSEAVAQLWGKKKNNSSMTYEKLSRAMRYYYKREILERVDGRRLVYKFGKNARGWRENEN
Particulars: protein: recombinant; tags: N-terminal GST; dsDNA, one strand shown. Summed up:
as §1

A further assay concerns the target SPI1 (Homo sapiens, UniProt P17947 1-270). Particulars: protein: recombinant; tags: N-terminal GST; dsDNA, one strand shown. The essentials:
as §1

A further assay concerns the target ETV5 (Homo sapiens, UniProt P41161 1-510). Particulars: protein: recombinant; tags: N-terminal GST; dsDNA, one strand shown. Summed up:
as §1

The target of a further assay is HSF1 (Homo sapiens, UniProt Q00613 1-529). Particulars: protein: recombinant; tags: N-terminal GST; chain copies: 3; dsDNA, one strand shown. Summed up:
as §1

The next assay has as its target T6, SPIC (Homo sapiens, UniProt Q8N5J4 1-248).
T6 sequence: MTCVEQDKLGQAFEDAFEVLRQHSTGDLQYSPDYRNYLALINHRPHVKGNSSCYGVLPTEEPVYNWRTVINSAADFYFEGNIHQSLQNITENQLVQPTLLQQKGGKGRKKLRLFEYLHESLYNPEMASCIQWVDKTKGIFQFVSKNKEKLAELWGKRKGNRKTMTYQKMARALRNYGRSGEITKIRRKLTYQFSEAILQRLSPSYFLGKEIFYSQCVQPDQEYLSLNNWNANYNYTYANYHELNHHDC
Particulars: protein: recombinant; tags: N-terminal GST; dsDNA, one strand shown. Summed up: as §1

Another assay addresses ELF4 (Homo sapiens, UniProt Q99607 1-663). Particulars: protein: recombinant; tags: N-terminal GST; dsDNA, one strand shown. Summed up:
as §1

In a further assay the target is T7, ELF3 (Homo sapiens, UniProt P78545 1-371).
T7 sequence: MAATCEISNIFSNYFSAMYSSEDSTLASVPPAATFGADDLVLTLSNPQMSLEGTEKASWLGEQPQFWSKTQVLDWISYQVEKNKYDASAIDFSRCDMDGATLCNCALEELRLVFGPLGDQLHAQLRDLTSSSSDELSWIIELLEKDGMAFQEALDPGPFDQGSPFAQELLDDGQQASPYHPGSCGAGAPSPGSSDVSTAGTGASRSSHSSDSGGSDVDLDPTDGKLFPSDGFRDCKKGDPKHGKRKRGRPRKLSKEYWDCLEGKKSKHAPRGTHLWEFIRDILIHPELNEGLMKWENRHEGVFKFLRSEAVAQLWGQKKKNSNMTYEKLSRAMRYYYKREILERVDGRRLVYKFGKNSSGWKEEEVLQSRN
Particulars: protein: recombinant; tags: N-terminal GST; dsDNA, one strand shown. Summed up: as §1

For a further assay, the target named is CRX (Homo sapiens, UniProt O43186 1-299). Particulars: protein: recombinant; tags: N-terminal GST; dsDNA, one strand shown. The essentials: as §1
Chain of CRX (O43186 whole entry): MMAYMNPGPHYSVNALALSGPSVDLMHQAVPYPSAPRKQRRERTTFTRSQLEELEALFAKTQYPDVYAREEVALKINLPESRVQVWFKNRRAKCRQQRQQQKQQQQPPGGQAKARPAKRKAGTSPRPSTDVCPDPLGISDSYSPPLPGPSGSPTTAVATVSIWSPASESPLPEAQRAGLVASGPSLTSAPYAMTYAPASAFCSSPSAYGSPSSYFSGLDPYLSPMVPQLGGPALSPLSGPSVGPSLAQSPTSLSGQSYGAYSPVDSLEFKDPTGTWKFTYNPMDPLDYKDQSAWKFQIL
The target in a further assay is ETV1 (Homo sapiens, UniProt P50549 1-477). Particulars: protein: recombinant; tags: N-terminal GST; dsDNA, one strand shown. Summed up: as §1
Chain of ETV1 (P50549 whole entry): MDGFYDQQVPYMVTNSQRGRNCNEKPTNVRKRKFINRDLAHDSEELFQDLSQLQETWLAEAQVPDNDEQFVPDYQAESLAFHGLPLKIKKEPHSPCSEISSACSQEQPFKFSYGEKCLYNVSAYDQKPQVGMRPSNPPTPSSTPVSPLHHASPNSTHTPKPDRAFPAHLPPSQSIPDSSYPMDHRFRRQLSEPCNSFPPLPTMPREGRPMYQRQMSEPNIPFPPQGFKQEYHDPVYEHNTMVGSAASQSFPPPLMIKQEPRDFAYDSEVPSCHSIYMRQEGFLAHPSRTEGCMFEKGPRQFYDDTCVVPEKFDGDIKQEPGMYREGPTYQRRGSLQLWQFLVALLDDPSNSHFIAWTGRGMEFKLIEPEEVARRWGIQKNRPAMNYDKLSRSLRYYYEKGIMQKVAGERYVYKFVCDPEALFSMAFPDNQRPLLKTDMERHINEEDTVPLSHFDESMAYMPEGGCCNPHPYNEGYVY

Chain of ELF1 (P32519 whole entry): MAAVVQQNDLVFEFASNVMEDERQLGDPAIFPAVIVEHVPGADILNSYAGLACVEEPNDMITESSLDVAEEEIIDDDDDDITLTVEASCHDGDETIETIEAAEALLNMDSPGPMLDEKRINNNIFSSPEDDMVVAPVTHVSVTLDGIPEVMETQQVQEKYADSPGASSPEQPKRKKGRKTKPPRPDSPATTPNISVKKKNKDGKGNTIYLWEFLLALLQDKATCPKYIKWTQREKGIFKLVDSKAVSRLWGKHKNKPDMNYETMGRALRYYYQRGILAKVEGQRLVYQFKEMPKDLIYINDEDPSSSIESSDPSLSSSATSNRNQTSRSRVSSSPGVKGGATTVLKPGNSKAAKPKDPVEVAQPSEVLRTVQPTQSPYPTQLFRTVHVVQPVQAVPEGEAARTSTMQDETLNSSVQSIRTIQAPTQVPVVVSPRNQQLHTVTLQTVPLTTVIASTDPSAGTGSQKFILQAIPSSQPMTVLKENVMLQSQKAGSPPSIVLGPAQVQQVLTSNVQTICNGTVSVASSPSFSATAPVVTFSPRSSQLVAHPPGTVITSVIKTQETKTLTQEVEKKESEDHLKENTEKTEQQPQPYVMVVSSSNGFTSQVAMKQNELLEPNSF
Chain of HSF1 (Q00613 whole entry): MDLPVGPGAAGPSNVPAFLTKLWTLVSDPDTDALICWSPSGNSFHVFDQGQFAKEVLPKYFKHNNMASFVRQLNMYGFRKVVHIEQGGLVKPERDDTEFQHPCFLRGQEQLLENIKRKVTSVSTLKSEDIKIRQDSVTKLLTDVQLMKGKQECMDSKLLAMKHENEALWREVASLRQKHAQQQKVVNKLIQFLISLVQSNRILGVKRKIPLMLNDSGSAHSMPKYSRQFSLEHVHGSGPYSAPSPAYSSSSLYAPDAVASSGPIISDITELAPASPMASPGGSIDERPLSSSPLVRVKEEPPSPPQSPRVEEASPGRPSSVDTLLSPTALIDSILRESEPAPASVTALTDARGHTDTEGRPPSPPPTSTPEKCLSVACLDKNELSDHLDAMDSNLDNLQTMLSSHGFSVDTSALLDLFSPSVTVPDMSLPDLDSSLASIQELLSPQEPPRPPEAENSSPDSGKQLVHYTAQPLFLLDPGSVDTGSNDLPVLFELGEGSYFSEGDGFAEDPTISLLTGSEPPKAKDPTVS
Chain of ELF4 (Q99607 whole entry): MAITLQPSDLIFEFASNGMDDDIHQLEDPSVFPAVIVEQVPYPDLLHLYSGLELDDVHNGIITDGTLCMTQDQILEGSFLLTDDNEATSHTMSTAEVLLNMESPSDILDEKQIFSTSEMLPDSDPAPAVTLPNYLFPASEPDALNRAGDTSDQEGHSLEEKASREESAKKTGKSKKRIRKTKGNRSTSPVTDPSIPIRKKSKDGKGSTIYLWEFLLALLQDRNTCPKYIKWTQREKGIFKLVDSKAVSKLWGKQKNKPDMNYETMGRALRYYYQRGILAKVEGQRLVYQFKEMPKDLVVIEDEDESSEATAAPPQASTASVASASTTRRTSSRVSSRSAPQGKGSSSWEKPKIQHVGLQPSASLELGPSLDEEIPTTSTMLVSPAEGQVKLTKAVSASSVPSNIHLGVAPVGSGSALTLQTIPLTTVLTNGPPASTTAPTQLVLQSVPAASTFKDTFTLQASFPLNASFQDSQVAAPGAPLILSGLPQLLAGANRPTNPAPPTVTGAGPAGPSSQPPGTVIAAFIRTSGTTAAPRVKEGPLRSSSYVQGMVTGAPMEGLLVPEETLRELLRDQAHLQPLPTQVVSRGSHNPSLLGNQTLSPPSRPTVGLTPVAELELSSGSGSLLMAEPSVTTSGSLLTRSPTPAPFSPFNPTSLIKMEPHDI
Chain of ETV5 (P41161 whole entry): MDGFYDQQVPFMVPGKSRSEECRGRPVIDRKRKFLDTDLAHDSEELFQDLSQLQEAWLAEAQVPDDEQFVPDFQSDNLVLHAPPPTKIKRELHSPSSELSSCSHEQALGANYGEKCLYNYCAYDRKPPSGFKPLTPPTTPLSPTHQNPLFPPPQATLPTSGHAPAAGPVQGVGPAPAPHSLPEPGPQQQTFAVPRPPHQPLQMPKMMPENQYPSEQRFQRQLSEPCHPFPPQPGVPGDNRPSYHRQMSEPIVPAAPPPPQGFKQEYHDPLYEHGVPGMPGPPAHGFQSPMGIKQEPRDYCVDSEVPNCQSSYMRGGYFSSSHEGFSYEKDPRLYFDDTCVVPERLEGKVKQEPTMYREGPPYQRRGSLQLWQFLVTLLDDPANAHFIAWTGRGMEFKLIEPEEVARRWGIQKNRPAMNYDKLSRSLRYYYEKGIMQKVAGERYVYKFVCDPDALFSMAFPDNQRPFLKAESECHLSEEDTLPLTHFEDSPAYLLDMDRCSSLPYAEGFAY

On to TAGTCT, for which the binding signal is 1.09 fold enrichment (6-mer frequency, TF over GST control) in the assay with FLI1; 1.07 fold enrichment (6-mer frequency, TF over GST control) in the assay with ELK1; 1.21 fold enrichment (6-mer frequency, TF over GST control) with GABPA; 1.08 fold enrichment (6-mer frequency, TF over GST control) with ERG; 1.07 fold enrichment (6-mer frequency, TF over GST control) with ELF1; 1.05 fold enrichment (6-mer frequency, TF over GST control) with EHF. The binding signal with SPI1 was 1.07 fold enrichment (6-mer frequency, TF over GST control); with ETV5, 1.01 fold enrichment (6-mer frequency, TF over GST control); in the assay with HSF1, 1.4 fold enrichment (6-mer frequency, TF over GST control); in the assay with SPIC it was 1.05 fold enrichment (6-mer frequency, TF over GST control); with ELF4 it was 1.03 fold enrichment (6-mer frequency, TF over GST control); with ELF3, 1.14 fold enrichment (6-mer frequency, TF over GST control). Also, the binding signal was 1.4 fold enrichment (6-mer frequency, TF over GST control) in the assay with CRX and 1.01 fold enrichment (6-mer frequency, TF over GST control) with ETV1.

For the origin of these results see PMC7862700, “An all-to-all approach to the identification of sequence-specific readers for epigenetic DNA modifications on cytosine”.
